# Source: PubChem BioAssay AID489017 (The Scripps Research Institute Molecular Screening Center, 2010)
# Activity calls are given as the source filed them. No rule for the calls is given here.
# System: Potassium Channel [KATP]
# Experiment: receptor, enzyme and CYP inhibition profiling – biochemical, Ricerca HitProfilingScreen, CYP450, selectivity assay for S1P4 antagonist project, profiling panel (AID 489017)
# Conditions: Ricerca receptor/enzyme binding panel plus CYP450, at 10 µM, hits give high values
compound,measurement,value
CCc1cccc(CC)c1NC(=O)c1ccc(-c2cc(Cl)ccc2Cl)o1,inhibition,14% (inactive)
